In experiment [1] the target is D(1A) dopamine receptor (Homo sapiens) (UniProt P21728). Put plainly: NVS_GPCR_hDRD1: NovaScreen (NVS) G Protein-Coupled Receptor Assay for human Dopamine Receptor D1 (DRD1) (AID 2283269). In a few lines:
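Cell-free radioligand binding to human DRD1 from HEK293 membranes, read 1 h after dosing by filter-based scintillation counting. Loss of signal versus DMSO baseline marks displacement. Primary screen at 25 uM single concentration in duplicate; actives followed up in concentration series.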

In experiment [2] the target is human Thromboxane A2 Receptor (TXA2), TBXA2R (gene 6915) (UniProt P21731). Description: NVS_GPCR_hTXA2: NovaScreen (NVS) G Protein-Coupled Receptor Assay for human Thromboxane A2 Receptor (TXA2) (AID 2283282).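 Note: actives reduce bound radioligand signal relative to DMSO baseline.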 In a few lines: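 Human platelet-derived receptor preparation incubated with test chemical and radiolabelled ligand for 1 hour, cell-free. Bound label was separated by filtration and counted; displacement relative to DMSO controls gave activity, screened at 25 uM, then titrated.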

Experiment [3] addresses human Opioid Receptor Mu (Opiate Mu), OPRM1 (gene 4988) (UniProt P35372). Put plainly: NVS_GPCR_hOpiate_mu: NovaScreen (NVS) G Protein-Coupled Receptor Assay for human Opioid Receptor Mu (Opiate Mu) (AID 2283290).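 Note: hits lower bound tracer signal versus DMSO meaning displacement of the ligand.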 In a few lines: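 Cell-free radioligand binding to membranes from CHO cells expressing the receptor; bound tracer measured by filter-based scintillation counting 2.5 hours after dosing. Loss of signal versus DMSO baseline reflects displacement; primary screen at 25 uM in duplicate, actives followed up in concentration series.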

The target of experiment [4] is rat Peripheral-type Benzodiazepine Receptor (PBR), Tspo (gene 24230) (UniProt P16257). Description: NVS_MP_rPBR: NovaScreen (NVS) Membrane Protein Assay for rat Peripheral-type Benzodiazepine Receptor (PBR) (AID 2283335). The procedure, abridged:
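Rat kidney membranes; radioligand binding with displacement, filter-based scintillation counting, 1 h incubation. Primary screen in duplicate at 25 uM, actives followed in concentration series; loss of binding vs DMSO.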

Experiment [5] concerns the target bovine Estrogen Receptor (ER), ESR1 (gene 407238) (UniProt P49884). Put plainly: NVS_NR_bER: NovaScreen (NVS) Nuclear Receptor Binding Assay for bovine Estrogen Receptor (ER) (AID 2283345).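 Note: actives lower the bound radioligand count which means they displace the ER ligand.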 The procedure, abridged:
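Cell-free radioligand binding with receptor from bovine uterine membranes, read by scintillation counting 18 h after dosing. Loss of specific binding was scored against DMSO; primary screen at 25 uM in duplicate, actives then run as concentration series.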

The target in experiment [6] is chimpanzee Androgen Receptor (AR), AR (gene 747460) (UniProt O97775). Description: NVS_NR_cAR: NovaScreen (NVS) Nuclear Receptor Binding Assay for chimpanzee Androgen Receptor (AR) (AID 2283346). In a few lines:
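Cell-free competition binding with insect-cell (Sf9/Sf21) extracted chimpanzee AR; scintillation signal from lysate at 72 h. Screened in duplicate at 25 uM, then concentration-response for actives; fitting relative to DMSO.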

The target of experiment [7] is Estrogen receptor (Homo sapiens) (UniProt P03372). Description: NVS_NR_hER: NovaScreen (NVS) Nuclear Receptor Binding Assay for human Estrogen Receptor (ER) (AID 2283348). The procedure, abridged:
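Scintillation signal from bound radioligand was measured 18 hours after chemical addition to cell-free MCF7 protein extracts, with DMSO as baseline. Activity was scored as signal loss; compounds ran first at 25 uM in duplicate.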

For experiment [8] the target is unchanged. Put plainly: OT_ER_ERaERa_1440: Odyssey Thera (OT) 24-hour HEK293T Protein-Complementation Assay for Estrogen Receptor-alpha/-alpha Homodimer (AID 2283349).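 Note: hits raise fluorescence above DMSO for agonists and antagonists alike.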 The procedure, abridged:
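Protein-fragment complementation between two human ERα ligand-binding domains (aa 310-547) in stably transfected HEK293T cells was monitored after 24 h treatment, using fluorescence intensity relative to vehicle controls.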

In experiment [9] the target is human Adenosine A2a Receptor (AdoRA2a), ADORA2A (gene 135) (UniProt P29274). Description: NVS_GPCR_hAdoRA2a: NovaScreen (NVS) G Protein-Coupled Receptor Assay for human Adenosine A2a Receptor (AdoRA2a) (AID 2283256). The procedure, abridged: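 Radioligand displacement on HEK293-derived membrane protein, cell-free; filter-based scintillation counting 1.5 hours after dosing, loss of signal vs DMSO. Single-point duplicate screen at 25 uM, actives retested in concentration series.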

In experiment [10] the target is human Matrix Metalloproteinase-9 (MMP9), MMP9 (gene 4318) (UniProt P14780). Put plainly: NVS_ENZ_hMMP9: NovaScreen (NVS) Enzymatic Assay for human Matrix Metalloproteinase-9 (MMP9) (AID 2283190).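 Note: cell-free recombinant MMP9 protease activity read by fluorescent substrate signal; active means inhibition seen as loss of fluorescence signal versus DMSO.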 In a few lines:
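Extracted enzyme, fluorescent substrate, 1 h post-dose read. Single conc 25 uM in duplicate, then concentration series for actives. Activity = signal loss relative to DMSO negative control.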

The target in experiment [11] is sheep Cyclooxygenase-1 (Cox1), PTGS1 (gene 443551) (UniProt P05979). Put plainly: NVS_ENZ_oCOX1: NovaScreen (NVS) Enzymatic Assay for sheep Cyclooxygenase-1 (Cox1) (AID 2283239).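 Note: actives reduce cyclooxygenase activity so potencies are for inhibitors.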 The procedure, abridged:
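Absorbance read-out of cyclooxygenase activity in a cell-free preparation from sheep seminal vesicles, taken 0.66 hour after dosing. Initial testing was in duplicate at 25 uM, and confirmatory testing was run in concentration series.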

Experiment [12] addresses rat Thyrotropin Releasing Hormone Receptor (TRH), Trhr (gene 25570) (UniProt Q01717). Description: NVS_GPCR_rTRH: NovaScreen (NVS) G Protein-Coupled Receptor Assay for rat Thyrotropin Releasing Hormone Receptor (TRH) (AID 2283329).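 Note: hit means lower bound tracer signal versus DMSO baseline.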 The procedure, abridged: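 Cell-free radioligand binding on rat forebrain membranes; bound tracer measured by filter-based scintillation counting 4 hours after dosing. Loss of signal versus DMSO baseline indicates displacement; primary screen at 25 uM in duplicate, actives then run in concentration series.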

Experiment [13] has as its target guinea pig Opioid, Kappa 1 Receptor (OpiateK), OPRK1 (gene 100135587) (UniProt P41144). Description: NVS_GPCR_gOpiateK: NovaScreen (NVS) G Protein-Coupled Receptor Assay for guinea pig Opioid, Kappa 1 Receptor (OpiateK) (AID 2283252).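 Note: radioligand displacement from kappa opioid receptor in guinea pig cerebellar membranes; active means reduced radioligand binding relative to DMSO.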 In a few lines:
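Signal is scintillation counts of filter-trapped radioligand bound to guinea pig cerebellar membrane receptor, measured 2 hours post-dosing. Activity is loss of binding versus DMSO, first at 25 uM in duplicate, then as concentration series for actives.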

Experiment [14] concerns the target human Adenosine A1 Receptor (AdoRA1), ADORA1 (gene 134) (UniProt P30542). Description: NVS_GPCR_hAdoRA1: NovaScreen (NVS) G Protein-Coupled Receptor Assay for human Adenosine A1 Receptor (AdoRA1) (AID 2283254). In a few lines: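 Membranes from human cortical tissue were incubated with radioligand and test chemical for 1 hour, then filtered and counted. Activity was taken as signal loss relative to DMSO, screened at 25 uM in duplicate before concentration-response follow-up.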

Experiment [15] deals with human Phosphoinositide 3-kinase alpha (PI3Ka), PIK3CA (gene 5290) (UniProt P42336). Put plainly: NVS_ENZ_hPI3Ka: NovaScreen (NVS) Enzymatic Assay for human Phosphoinositide 3-kinase alpha (PI3Ka) (AID 2283196). The procedure, abridged: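 Fluorescence/mobility-shift readout of substrate conversion by recombinant enzyme, 1 h post-dosing. Primary screen in duplicate at 25 uM; actives (e.g. ≥30% inhibition) retested in singleton concentration-response, top concentration 50 uM.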

Several values for one entry are separate records, joined by “and”; a condition that tells them apart may be missing. Identical values can stand only once. Records with an inconclusive call do not appear. Where a structure was tested more than once in an assay, its records may differ in their call. Activity calls are given as the source filed them. Rule for the calls: active = hit-call score of the fitted dose curve at least 0.9, where 1 is the maximum; inconclusive = response in the unintended direction; inactive = score below 0.9.

Chain of human Thromboxane A2 Receptor (TXA2), TBXA2R (gene 6915) (P21731 whole entry, looked up): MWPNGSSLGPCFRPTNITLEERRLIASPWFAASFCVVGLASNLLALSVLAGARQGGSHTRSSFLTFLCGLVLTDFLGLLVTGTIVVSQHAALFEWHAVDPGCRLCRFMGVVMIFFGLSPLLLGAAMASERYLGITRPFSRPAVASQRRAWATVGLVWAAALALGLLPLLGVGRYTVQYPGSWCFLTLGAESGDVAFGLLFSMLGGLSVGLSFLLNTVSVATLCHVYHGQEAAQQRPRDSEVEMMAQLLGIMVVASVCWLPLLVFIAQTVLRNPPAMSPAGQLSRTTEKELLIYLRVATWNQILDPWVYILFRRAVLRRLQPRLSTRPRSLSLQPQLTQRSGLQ
Chain of chimpanzee Androgen Receptor (AR), AR (gene 747460) (O97775 whole entry, looked up): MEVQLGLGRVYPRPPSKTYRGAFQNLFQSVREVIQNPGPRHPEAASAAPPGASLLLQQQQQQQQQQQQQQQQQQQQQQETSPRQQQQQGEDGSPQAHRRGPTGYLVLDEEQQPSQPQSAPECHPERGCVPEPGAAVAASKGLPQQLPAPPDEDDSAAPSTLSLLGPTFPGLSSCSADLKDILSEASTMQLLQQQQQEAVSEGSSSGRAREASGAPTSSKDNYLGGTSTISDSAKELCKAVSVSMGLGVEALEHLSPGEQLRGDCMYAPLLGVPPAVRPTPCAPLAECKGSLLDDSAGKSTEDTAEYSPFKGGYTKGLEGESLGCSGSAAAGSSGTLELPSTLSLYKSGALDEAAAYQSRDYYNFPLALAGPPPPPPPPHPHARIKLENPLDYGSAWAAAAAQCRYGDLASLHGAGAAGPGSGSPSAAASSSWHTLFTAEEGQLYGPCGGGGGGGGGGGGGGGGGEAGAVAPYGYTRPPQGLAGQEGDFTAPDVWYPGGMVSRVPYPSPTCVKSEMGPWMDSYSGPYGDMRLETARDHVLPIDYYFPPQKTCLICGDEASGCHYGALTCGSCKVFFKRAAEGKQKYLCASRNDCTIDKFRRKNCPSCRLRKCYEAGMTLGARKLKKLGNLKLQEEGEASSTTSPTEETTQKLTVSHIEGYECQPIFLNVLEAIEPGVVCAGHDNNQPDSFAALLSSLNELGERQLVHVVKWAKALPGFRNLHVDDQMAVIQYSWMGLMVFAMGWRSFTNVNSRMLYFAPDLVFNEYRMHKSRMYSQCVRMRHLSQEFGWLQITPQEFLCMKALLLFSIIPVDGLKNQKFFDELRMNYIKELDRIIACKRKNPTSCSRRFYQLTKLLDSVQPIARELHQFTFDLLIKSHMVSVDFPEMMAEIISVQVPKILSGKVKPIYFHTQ
Chain of Estrogen receptor (Homo sapiens) (P03372 whole entry, looked up): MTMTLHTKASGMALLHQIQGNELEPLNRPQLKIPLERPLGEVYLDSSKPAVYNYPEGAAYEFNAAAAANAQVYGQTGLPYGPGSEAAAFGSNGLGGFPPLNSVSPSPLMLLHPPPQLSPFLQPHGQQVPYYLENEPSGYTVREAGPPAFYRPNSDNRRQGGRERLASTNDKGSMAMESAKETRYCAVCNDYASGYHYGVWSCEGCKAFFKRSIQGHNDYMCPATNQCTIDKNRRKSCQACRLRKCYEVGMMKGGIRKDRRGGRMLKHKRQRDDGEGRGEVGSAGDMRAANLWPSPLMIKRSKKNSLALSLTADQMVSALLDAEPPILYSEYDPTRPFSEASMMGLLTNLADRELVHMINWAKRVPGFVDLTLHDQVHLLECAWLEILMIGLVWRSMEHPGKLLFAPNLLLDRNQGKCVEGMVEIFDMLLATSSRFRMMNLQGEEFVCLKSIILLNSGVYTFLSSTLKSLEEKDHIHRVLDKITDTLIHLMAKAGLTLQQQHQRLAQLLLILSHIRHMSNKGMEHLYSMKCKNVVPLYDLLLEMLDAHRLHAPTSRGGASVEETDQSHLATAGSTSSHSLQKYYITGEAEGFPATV
Chain of sheep Cyclooxygenase-1 (Cox1), PTGS1 (gene 443551) (P05979 whole entry, looked up): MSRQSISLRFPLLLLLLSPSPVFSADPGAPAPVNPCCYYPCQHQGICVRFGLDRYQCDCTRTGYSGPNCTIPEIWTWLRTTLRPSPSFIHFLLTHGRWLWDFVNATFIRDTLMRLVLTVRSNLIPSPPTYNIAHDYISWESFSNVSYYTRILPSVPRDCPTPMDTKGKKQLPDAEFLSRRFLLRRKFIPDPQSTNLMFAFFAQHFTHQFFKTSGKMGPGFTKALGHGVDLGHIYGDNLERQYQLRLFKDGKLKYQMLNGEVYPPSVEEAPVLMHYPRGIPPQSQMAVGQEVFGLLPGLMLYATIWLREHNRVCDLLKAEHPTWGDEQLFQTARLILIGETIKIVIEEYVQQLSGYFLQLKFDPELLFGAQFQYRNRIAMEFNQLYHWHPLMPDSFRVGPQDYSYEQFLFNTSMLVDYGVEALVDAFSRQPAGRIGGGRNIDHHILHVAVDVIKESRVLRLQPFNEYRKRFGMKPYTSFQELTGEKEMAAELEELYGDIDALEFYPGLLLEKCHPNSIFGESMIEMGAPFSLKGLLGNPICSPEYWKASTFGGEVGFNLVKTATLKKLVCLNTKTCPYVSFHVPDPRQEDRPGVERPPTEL
Chain of bovine Estrogen Receptor (ER), ESR1 (gene 407238) (P49884 whole entry, looked up): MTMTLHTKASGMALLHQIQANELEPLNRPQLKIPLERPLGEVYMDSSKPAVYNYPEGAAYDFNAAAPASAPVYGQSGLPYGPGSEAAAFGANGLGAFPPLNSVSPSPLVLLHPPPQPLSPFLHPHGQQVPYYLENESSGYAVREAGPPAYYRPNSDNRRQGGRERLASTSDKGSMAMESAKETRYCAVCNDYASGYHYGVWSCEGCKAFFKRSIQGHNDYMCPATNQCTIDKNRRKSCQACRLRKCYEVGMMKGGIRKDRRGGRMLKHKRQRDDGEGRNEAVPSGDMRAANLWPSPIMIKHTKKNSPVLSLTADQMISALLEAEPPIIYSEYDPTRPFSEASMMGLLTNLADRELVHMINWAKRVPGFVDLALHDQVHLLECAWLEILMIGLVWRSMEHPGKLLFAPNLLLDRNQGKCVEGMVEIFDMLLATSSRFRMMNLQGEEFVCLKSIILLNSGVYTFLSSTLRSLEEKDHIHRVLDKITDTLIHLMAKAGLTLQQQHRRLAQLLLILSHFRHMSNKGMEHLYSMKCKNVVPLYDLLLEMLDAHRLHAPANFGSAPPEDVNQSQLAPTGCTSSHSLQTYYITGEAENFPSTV
Chain of D(1A) dopamine receptor (Homo sapiens) (P21728 whole entry, looked up): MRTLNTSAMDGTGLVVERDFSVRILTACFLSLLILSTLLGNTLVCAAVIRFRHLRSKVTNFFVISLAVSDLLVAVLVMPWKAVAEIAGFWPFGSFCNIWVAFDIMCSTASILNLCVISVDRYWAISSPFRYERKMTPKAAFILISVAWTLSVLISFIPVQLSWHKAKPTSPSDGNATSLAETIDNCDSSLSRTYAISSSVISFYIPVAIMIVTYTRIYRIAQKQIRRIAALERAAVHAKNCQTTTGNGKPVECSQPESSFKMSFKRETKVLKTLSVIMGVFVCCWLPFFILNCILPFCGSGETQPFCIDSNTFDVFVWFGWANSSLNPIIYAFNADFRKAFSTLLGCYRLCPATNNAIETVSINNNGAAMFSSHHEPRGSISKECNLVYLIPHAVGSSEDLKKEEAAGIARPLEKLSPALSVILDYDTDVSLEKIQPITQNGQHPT
Chain of human Matrix Metalloproteinase-9 (MMP9), MMP9 (gene 4318) (P14780 whole entry, looked up): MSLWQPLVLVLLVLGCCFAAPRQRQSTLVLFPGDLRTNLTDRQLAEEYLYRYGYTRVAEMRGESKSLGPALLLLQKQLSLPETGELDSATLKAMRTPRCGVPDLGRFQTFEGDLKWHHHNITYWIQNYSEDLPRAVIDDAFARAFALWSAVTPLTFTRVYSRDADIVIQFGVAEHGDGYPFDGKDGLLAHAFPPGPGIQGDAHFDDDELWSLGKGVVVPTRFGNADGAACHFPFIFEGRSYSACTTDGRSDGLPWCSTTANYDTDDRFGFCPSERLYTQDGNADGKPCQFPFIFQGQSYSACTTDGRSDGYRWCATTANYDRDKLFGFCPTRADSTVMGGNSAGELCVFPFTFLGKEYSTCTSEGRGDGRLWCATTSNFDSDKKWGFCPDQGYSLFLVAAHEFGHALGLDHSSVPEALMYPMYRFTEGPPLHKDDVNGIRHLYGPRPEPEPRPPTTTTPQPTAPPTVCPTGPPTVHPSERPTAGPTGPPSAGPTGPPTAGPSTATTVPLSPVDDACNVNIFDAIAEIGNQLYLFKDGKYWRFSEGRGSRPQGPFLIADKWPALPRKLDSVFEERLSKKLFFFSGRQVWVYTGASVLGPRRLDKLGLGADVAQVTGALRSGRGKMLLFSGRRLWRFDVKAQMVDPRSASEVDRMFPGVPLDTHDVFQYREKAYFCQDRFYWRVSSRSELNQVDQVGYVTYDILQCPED
Chain of rat Peripheral-type Benzodiazepine Receptor (PBR), Tspo (gene 24230) (P16257 whole entry, looked up): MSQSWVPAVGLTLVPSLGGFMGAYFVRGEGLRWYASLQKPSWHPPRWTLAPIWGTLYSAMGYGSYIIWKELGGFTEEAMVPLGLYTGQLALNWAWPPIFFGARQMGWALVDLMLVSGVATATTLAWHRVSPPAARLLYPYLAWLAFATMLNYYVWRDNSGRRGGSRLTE
Chain of human Adenosine A2a Receptor (AdoRA2a), ADORA2A (gene 135) (P29274 whole entry, looked up): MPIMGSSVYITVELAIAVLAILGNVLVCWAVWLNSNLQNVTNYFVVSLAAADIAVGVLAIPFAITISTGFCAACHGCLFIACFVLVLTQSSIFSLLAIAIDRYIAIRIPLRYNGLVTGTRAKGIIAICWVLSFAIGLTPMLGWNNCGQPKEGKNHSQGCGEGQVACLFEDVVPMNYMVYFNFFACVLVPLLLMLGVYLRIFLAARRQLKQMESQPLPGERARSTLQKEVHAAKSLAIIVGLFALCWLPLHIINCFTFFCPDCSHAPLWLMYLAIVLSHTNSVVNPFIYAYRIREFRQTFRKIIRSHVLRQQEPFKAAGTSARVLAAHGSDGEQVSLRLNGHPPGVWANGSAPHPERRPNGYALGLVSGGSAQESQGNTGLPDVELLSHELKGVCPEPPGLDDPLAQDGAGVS

Consider `CCCCC/C=C\C/C=C\CCCCCCCC(=O)OC`, for which the AC50 in experiment [1] was 45.1 µM (active); in experiment [2], 25 µM (active); in experiment [3], 16.9 µM (active); in [4], 9.68 µM (active) and 8.87 µM (active); in experiment [6], 4.2 µM (active) and 11.5 µM (active); in [7], 6.14 µM (active). Further, the call in [5], in experiment [7] and in [8] was inactive.
For the compound `C1=CCCC1`, the outcome in experiment [9] and in experiment [1] was inactive.
As to `c1ccc2c(c1)ccc1cc3c(ccc4ccccc43)cc12`, the AC50 in [10] was 4.46 µM (active); in experiment [11] it was 22.5 µM (active). For the same compound, the outcome in experiment [12], in [6] and in experiment [8] was inactive.
Regarding `C#CC1(O)CC[C@H]2[C@@H]3CCC4=CCCC[C@@H]4[C@H]3CC[C@@]21C` (stereo partly specified), the AC50 in [11] was 43.8 µM (active); in experiment [5], 6.05 µM (active); in experiment [7], 0.258 µM (active). Moreover, the outcome in [13], in experiment [1], in experiment [6] and in experiment [7] was inactive.
`Cn1c(=O)[nH]c2ncn(C)c2c1=O`: in [14], the AC50 was 25 µM (active).
As to `S=C(NC1CCCCC1)NC1CCCCC1`, the AC50 is 6.33 µM (active) in [10] and 1.56 µM (active) in [2]. Further, the compound was classed as inactive in experiment [5] and in [7].
In the case of `c1ccc(-c2ccccn2)nc1`, the call in experiment [11] was inactive.
As for `COc1ccc2nc(N)sc2c1`, the AC50 in [11] was 14.9 µM (active).
On to `Cc1cc(C)c(C)c(C)c1`, for which the outcome in experiment [15] was inactive.
As to `C=CC(=O)OCC(Br)CBr` (stereo unspecified), the call in experiment [1] was inactive.
In the case of `CC(CC=O)CCCC(C)(C)O` (stereo unspecified), the result in experiment [11] and in experiment [8] was inactive.
Take `Cc1ccc(N)c([N+](=O)[O-])c1`: the call in experiment [15] and in [2] was inactive.

Usually AC50 stands for the midpoint of the concentration-response curve, whichever way the signal moves.

Values taken from PubChem BioAssay (EPA / NIEHS).
